# Assay results: ChEMBL document CHEMBL3988442, “University of Dundee, Small-Polar-MMV Screening Library” (2021)
# For some assays here: Potency and affinity values are given separately.
# Columns and labels:
# Design in all cases: scale not given: direction of the effect not stated beside the values
# [1] = molecular target: Protein translocase subunit SecA (Escherichia coli (strain K12)) (UniProt P10408); test: Assay to Identify E. coli SecA ATPase Inhibitors; assay type: functional; details: 30 µM
# Protein translocase subunit SecA (Escherichia coli (strain K12)), sequence (P10408 whole entry): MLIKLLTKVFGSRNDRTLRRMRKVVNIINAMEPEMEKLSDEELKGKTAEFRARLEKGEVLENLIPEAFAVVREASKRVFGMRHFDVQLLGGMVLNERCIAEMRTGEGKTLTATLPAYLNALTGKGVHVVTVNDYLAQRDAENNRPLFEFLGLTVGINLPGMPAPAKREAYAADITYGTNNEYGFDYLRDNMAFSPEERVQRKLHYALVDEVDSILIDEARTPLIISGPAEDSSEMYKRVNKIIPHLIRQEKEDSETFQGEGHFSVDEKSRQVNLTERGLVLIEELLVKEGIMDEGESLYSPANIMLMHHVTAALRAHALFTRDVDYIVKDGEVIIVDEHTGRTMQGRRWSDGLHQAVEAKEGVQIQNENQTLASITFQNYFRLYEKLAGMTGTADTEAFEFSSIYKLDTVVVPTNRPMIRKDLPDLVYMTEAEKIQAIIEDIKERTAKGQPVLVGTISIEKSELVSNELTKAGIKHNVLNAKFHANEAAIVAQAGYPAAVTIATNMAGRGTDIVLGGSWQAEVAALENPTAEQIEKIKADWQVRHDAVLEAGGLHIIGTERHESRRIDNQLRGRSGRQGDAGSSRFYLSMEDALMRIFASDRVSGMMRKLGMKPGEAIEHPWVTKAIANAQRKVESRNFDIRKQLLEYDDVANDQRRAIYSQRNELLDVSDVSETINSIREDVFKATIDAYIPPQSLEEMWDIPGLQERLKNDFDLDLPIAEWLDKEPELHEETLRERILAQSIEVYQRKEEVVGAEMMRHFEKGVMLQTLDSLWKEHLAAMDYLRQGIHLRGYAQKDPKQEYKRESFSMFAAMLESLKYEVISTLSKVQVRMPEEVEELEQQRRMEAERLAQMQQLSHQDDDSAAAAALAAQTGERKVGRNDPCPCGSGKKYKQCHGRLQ
# [2] = molecular target: T1, Ubiquitin-activating enzyme e1, putative (Leishmania donovani (strain BPK282A1)) (UniProt E9BSI1); test: Leishmania donovani Ubiquitin Activating Enzyme (LdE1); assay type: functional; details: 30 µM
# T1 sequence (whole entry): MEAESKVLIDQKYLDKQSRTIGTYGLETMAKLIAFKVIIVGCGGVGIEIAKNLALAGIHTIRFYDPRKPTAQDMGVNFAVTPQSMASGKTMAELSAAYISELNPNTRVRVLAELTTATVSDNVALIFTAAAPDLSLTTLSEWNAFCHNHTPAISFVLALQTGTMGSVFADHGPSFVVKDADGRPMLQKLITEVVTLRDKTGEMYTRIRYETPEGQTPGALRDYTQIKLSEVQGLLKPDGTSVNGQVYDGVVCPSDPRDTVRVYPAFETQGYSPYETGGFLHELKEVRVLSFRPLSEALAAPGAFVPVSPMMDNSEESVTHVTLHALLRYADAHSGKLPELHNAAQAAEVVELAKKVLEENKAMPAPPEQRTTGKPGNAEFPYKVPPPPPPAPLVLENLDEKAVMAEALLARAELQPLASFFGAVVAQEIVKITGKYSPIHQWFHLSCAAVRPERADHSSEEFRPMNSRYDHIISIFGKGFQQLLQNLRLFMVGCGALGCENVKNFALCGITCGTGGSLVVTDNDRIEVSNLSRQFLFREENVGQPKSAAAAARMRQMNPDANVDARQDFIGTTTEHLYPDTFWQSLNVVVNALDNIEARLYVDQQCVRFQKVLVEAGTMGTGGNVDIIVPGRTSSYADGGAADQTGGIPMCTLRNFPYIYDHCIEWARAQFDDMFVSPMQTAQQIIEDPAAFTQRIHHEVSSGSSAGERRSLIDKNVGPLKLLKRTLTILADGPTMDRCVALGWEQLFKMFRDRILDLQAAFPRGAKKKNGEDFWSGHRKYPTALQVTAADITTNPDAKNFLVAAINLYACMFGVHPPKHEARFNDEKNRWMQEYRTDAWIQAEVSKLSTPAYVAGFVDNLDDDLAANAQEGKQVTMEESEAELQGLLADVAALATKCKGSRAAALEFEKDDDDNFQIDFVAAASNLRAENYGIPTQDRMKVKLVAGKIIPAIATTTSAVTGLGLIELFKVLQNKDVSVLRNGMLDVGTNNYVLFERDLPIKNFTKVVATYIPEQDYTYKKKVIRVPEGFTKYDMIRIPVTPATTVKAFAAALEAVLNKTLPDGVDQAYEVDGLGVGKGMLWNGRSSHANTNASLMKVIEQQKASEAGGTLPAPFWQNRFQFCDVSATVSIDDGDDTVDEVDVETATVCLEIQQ
# [3] = molecular target: AMP-activated protein kinase, AMPK (Homo sapiens) (UniProt P54646+O43741+P54619+Q9UGJ0+Q9Y478+Q13131+Q9UGI9); test: AMP-dependent Kinase enzyme assay. An in vitro enzyme assay that detects ADP turnover that is directly proportional to AMPK activity. This uses naive AMPK that is activated during the assay with MK-8722; assay type: functional; details: 30 µM
# [4] = molecular target: Sialic acid-binding Ig-like lectin 9 (Homo sapiens) (UniProt Q9Y336); test: Hs-Siglec9 ALPHAscreen SOP 20170721; details: 10 µM
# Sialic acid-binding Ig-like lectin 9 (Homo sapiens), sequence (Q9Y336 whole entry): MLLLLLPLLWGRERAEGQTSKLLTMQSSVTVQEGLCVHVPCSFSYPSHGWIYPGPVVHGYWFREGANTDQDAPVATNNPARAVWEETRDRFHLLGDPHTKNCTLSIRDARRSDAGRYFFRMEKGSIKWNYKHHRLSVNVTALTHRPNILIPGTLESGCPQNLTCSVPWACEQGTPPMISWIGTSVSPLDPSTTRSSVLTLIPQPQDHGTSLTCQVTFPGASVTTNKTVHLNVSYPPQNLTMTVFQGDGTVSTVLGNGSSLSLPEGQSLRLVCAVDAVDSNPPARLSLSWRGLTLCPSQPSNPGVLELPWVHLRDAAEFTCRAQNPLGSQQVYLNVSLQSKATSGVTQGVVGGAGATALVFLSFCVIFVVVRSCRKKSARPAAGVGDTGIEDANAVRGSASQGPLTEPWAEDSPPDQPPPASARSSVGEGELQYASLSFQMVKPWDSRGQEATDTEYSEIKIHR
# Trypanosoma cruzi = test: Trypanosoma cruzi phosphomannomutase and mannose-1-phosphate guanylyltransferase assay; assay type: functional; details: 10 µM
# [5] = molecular target: T2, Arginase-2, mitochondrial (Homo sapiens) (UniProt P78540); test: in vitro enzyme assay to detect the production of urea directly proportional to the activity of Arginase II; assay type: functional; details: 33.3 µM; further: in the data most compounds retested in dose-response had high values
# T2 sequence (whole entry): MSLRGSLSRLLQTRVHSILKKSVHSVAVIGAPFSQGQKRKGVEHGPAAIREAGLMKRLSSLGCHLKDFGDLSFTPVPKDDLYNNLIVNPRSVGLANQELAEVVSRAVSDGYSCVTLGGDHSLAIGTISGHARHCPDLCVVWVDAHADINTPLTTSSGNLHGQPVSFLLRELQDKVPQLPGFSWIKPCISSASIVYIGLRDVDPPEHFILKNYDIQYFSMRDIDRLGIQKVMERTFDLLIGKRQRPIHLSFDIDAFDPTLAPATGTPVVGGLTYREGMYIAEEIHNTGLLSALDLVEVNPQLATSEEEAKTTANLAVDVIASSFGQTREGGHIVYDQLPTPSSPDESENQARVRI
# [6] = molecular target: T3, Proteasome subunit beta (Trypanosoma cruzi) (UniProt O96673); test: Trypanosoma cruzi proteasome chymotrypsin-like activity (TcProtChymo) assay.; further: in the data most compounds retested in dose-response had high values; assay type: functional; details: 9.37 µM
# T3 sequence (whole entry): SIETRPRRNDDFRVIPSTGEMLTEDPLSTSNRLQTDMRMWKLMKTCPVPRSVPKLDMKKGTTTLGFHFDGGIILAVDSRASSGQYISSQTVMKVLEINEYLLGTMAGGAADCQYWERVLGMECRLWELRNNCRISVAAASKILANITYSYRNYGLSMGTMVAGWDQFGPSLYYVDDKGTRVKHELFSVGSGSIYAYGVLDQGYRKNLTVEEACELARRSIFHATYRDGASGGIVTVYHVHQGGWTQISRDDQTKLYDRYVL
# Homo sapiens = species: Homo sapiens; test: To identify inhibition of the IFN signalling (Jak-Stat) pathway via expression of an eGFP reporter gene under the control of an IFN-stimulated response element (ISRE) containing MxA promoter.; assay type: functional; details: 30 µM
# [7] = molecular target: T4, Tyrosyl-tRNA synthetase, putative (Trypanosoma cruzi (strain CL Brener)) (UniProt Q4DSP6); test: Trypanosoma cruzi tyrosyl tRNA synthetase (TcYRS) _High Tyrosine SOP; assay type: functional; details: 30 µM; further: in the data most compounds retested in dose-response had high values
# T4 sequence (whole entry): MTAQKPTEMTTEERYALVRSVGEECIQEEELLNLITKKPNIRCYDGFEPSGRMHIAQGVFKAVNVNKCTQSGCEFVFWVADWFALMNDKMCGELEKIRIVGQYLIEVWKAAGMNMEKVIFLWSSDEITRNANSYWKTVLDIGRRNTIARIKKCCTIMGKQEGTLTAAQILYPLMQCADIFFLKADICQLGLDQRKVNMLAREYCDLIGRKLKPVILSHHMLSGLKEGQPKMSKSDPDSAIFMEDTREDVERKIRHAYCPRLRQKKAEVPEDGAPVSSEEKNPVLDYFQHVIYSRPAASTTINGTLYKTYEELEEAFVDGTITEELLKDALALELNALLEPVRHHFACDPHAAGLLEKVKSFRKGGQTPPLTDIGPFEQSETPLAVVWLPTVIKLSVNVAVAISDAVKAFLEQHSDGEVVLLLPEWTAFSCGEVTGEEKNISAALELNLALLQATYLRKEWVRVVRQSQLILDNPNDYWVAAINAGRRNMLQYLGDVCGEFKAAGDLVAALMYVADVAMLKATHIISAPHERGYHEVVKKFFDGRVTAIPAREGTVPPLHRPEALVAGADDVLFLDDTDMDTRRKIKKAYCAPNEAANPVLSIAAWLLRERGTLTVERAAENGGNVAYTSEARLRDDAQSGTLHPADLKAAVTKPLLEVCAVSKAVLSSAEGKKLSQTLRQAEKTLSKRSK
# [8] = molecular target: T4, Tyrosyl-tRNA synthetase, putative (Trypanosoma cruzi (strain CL Brener)); test: Trypanosoma cruzi tyrosyl tRNA synthetase (TcYRS) SOP; assay type: functional; details: 30 µM
# [9] = molecular target: Chromo domain-containing protein 1 (Saccharomyces cerevisiae (strain ATCC 204508 / S288c) (Baker's yeast)) (UniProt P32657); test: ScCHD-1 Enzyme Inhibition Assay; assay type: functional; details: 30 µM; further: in the data most compounds retested in dose-response had high values
# Chromo domain-containing protein 1 (Saccharomyces cerevisiae (strain ATCC 204508 / S288c) (Baker's yeast)), sequence (P32657 whole entry, the tested form may be a part): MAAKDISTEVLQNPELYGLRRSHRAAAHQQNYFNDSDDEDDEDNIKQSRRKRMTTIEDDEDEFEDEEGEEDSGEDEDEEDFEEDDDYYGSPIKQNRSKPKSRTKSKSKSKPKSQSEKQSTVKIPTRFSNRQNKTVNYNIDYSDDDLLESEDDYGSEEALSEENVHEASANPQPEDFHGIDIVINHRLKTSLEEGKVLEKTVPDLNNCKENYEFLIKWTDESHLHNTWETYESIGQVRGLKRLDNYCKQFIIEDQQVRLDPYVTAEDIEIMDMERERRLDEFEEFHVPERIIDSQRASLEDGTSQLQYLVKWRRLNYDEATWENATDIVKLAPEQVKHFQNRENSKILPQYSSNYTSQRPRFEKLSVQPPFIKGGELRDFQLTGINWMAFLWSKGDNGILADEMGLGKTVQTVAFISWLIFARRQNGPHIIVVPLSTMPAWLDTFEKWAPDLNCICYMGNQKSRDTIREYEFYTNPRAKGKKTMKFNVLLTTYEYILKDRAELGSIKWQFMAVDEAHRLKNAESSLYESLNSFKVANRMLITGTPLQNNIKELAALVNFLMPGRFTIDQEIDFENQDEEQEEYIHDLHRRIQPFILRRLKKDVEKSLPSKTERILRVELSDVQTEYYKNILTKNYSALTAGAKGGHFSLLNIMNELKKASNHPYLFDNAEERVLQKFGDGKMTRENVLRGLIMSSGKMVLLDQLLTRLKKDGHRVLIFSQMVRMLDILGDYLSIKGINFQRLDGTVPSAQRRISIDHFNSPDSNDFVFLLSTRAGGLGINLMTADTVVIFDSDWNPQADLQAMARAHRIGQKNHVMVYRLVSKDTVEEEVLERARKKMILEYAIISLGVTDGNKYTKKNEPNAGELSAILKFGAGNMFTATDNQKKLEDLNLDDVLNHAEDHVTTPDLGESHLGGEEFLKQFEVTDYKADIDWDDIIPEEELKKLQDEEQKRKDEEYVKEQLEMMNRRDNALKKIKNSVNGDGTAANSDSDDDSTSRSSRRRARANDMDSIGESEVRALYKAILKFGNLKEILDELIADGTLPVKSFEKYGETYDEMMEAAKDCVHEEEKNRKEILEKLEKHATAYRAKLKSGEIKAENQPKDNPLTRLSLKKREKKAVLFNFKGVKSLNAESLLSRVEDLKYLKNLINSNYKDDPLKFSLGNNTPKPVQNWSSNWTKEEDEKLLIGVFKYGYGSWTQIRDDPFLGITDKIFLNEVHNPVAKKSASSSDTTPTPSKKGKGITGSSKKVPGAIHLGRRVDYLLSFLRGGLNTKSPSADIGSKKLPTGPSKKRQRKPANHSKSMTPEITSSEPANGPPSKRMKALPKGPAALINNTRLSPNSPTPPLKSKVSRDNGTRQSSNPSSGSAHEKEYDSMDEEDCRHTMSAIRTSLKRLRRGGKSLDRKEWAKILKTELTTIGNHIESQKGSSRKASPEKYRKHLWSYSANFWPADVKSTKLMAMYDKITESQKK
Structure (SMILES),Percent Effect [1] [%],Percent Effect [2] [%],Percent Effect [3] [%],Percent Effect [4] [%],Percent Effect (Trypanosoma cruzi) [%],Percent Effect [5] [%],Percent Effect [6] [%],Percent Effect (Homo sapiens) [%],Percent Effect [7] [%],Percent Effect [8] [%],Percent Effect [9] [%]
COCC(c1cccc(C(F)(F)F)c1)N(C)C(=O)c1cc(C)n[nH]1 (configuration not stated),0.248,18.4,-1.4,-4.5,-3.01,2.68,9.02,0.723,1.47,12.2,-13
O=C(NCCN1CCNCC1)c1c(O)c2ccccc2[nH]c1=O,1.56,12,11,-7.32,-9.23,-14.3,20.1,26.5,0,5.13,-9.61
COCCNC(=O)[C@H]1CN(Cc2scnc2C)C[C@H]2OCC[C@@H]12,-3.71,5.48,0.0499,5.36,3.77,1.2,1.11,4.51,5.21,16.1,1.51
N#Cc1cn(C2CC2)c(=O)n(CC(O)c2ccc(OC(F)F)cc2)c1=O (configuration not stated),-5.26,15.8,-4.7,7.1,6.01,0,11.2,3.44,0.49,17.1,-12.4
CC(NC(N)=O)C(=O)N(C)CCCc1cc(-c2ccccc2)no1 (configuration not stated),-3.18,2.7,7.96,-4.86,-10.1,-1.29,9.34,25,3.96,6.1,0.208
CC(C)(C)N1CC(C(=O)N2CCN(CCc3ccccc3)CC2)CC1=O (configuration not stated),-1.55,5.33,-2.2,1.39,-3.6,1.56,17.1,32.1,4.92,11.1,-6.21
CC(C)C(C(=O)N1CCC(Nc2cccnn2)CC1)n1cncn1 (configuration not stated),-0.999,-2.7,-4.26,1.29,-6.51,1.2,5.59,9.97,0.493,-1.24,-1.75
O=C1CC2(CCN(S(=O)(=O)C3CC3)C2)CN1c1cncnc1 (configuration not stated),1.95,16,-1.36,-1.59,1.54,-50.7,9.74,5.32,6.25,27.5,-4.67
O=C(CCc1nccs1)N1CCN(c2ncccn2)CC1,-10.4,-7.79,-1.74,-4.24,7.93,-0.632,9.3,1.03,5.71,18.8,-11
Cc1cc(CN2CCN(C(=O)NCc3nc(C)cs3)CC2)on1,-3.26,23.7,-8.55,-8.19,-4.95,0,12.9,-12.4,5.42,13.6,-3.29
CS(=O)(=O)N1CCOCC2(CCN(C(=O)c3cccnc3)CC2)C1,0.0699,2.74,2.01,-0.0941,2.78,4.79,9.33,-18.8,0,3.7,-3.11
CCN(CC)C(=O)c1cc(C2CCCN2C)ccn1 (configuration not stated),-5.39,23,-2.48,-2.94,0.988,-2.55,15.4,-5.61,5.38,11.7,-12.8
CN1CCN(Cc2nc3ccccc3[nH]2)[C@H]2CS(=O)(=O)C[C@H]21,-1.9,8.11,-2.29,-1.77,-1.07,-1.24,13.1,5.83,10.8,18.5,-2.69
CC(=O)N1CCC[C@H]1C(=O)NCCOc1cccc(Cl)c1,-0.692,7.79,-8.32,-3.36,4.31,4.98,13.7,12.4,6.8,24.4,-9.94
CN(C)Cc1nnc(C2CCN(C(=O)CCc3cccs3)CC2)n1C,-3.21,13.5,-7.22,25.4,4.83,1.43,12.1,5.64,6.88,14.6,72.9
COc1cccc(OCCNC(=O)CN2CCN(C)CC2C)c1 (configuration not stated),-4.33,13.5,-5.8,15,6.59,-2.77,7.54,11.6,3.96,18.3,-8.99
CS(=O)(=O)N1CCOC2(CCCN(c3cnccn3)C2)C1 (configuration not stated),-3.81,0,-1.28,-4.89,-2.83,1.74,6.09,1.81,1.07,1.24,0.866
O=C(Cn1cc(C(=O)O)ccc1=O)Nc1ccc(Cl)cc1F,-1.04,20,-5.95,0.752,1.38,-4.75,10.7,9.59,7.41,10.3,-12
CNS(=O)(=O)c1cccc(C(C)NCc2nccn2C(C)C)c1 (configuration not stated),-0.324,13.5,-9.13,-6.24,-0.781,16.2,16.3,10.9,10.9,15.8,2.31
O=C(NCCCN1CCOCC1)c1cc(-c2ccco2)[nH]n1,-3.38,8.22,-11,10.3,-0.794,2.4,11.2,0.231,11.5,28.4,-2.57
Cc1cnn(CC2CCCN2C(=O)c2ccc3[nH]nnc3c2)c1 (configuration not stated),-1.48,8.86,-1.94,-8.54,2.97,-2.8,17.5,2.88,1.04,10.1,-4.85
CCn1cc(CN(C)S(=O)(=O)c2ccc(NC(C)=O)cc2)cn1,2.78,14.7,5.54,-0.366,-2.95,-15,7.39,18,1.06,7.69,-7.39
